Screening data as filed in PubChem BioAssay.
DT40 TDP1 no CPT: qHTS for Inhibitors of human tyrosyl-DNA phosphodiesterase 1 (TDP1): qHTS in cells in absence of CPT | DT40 Tdp1-/- hTDP1 cells, no CPT, ATP luminescence, 48 h | Potency, µM (doses to about 46.2 µM), usual class: inhibitors | 420,000 tested, 15% active; also: nearly all actives have a fitted effect of over 55% in size
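A cellular qHTS used chicken DT40 cells lacking endogenous Tdp1 but carrying stably transfected human TDP1. Compounds were applied without camptothecin, and cell growth kinetics were judged by ATP-dependent luminescence after ≥48 hr.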
DT40 TDP1 CPT: qHTS for Inhibitors of human tyrosyl-DNA phosphodiesterase 1 (TDP1): qHTS in cells in presence of CPT. 420,000 tested, 12% active. Potency, µM (doses to about 46.2 µM), hits mostly inhibitors. chicken DT40 Tdp1-/-;hTDP1 cells + 20 nM CPT, ATP luminescence, 48 h; also: nearly all actives have a fitted effect of over 55% in size
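Chicken DT40 Tdp1-/- cells stably complemented with human TDP1 were seeded at 400 cells/well in medium containing 20 nM camptothecin, exposed to pin-transferred compounds, and grown at 37 °C for at least 48 hr. Viability was read as ATP luminescence.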
KB-V1 MDR tox: qHTS assay for MDR1-selective chemotherapeutics: Primary screen using the drug-selected MDR subline cells KB-V1. Potency, µM (series often up to 46.1 µM), usual class: cytotoxic. KB-V1 MDR cells viability, CellTiter-Glo, 72 h. 400,000 tested, 3.4% active. AID 1347076, 2019; also: nearly all actives have a fitted effect of over 60% in size
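qHTS viability screen in drug-selected KB-V1 MDR cells: 72 h compound treatment at 37 degrees C, ATP luminescence end point.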
HT1080NT lethal: qHTS for induction of synthetic lethality in tumor cells producing 2HG: qHTS for the HT-1080-NT fibrosarcoma cell line; HT-1080-NT fibrosarcoma viability, CellTiter-Glo ATP luminescence, 48 h; Potency, µM (top dose mostly 46.1 µM), hits mostly cytotoxic; 360,000 tested, 1.6% active;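 also: NT is the 2HG producing partner of a matched IDH1 knockdown line; nearly all actives have a fitted effect of over 55% in size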
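A 48-hour cytotoxicity screen used HT-1080-NT cells plated 2 hours before compound delivery. ATP-based CellTiter-Glo luminescence measured viability, normalized to DMSO and no-cell controls.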
HT1080 IDH1KD tx: qHTS for induction of synthetic lethality in tumor cells producing 2HG: qHTS for the HT-1080-IDH1KD cell line | HT-1080 IDH1 knockdown viability, ATP luminescence, 48 h | Potency, µM (series often up to 46.1 µM), usual class: cytotoxic | 360,000 tested, 2% active | AID 686971, 2013
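Using the IDH1-knockdown HT-1080 line run in the same batch and compound series as the NT line, viability after 48 h at 37 °C was determined by CellTiter-Glo luminescence and expressed as % activity.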
KB-3-1 cytotox: qHTS assay for MDR1-selective chemotherapeutics: Primary screen using the parental adenocarcinoma cell KB-3-1; KB-3-1 viability, CellTiter-Glo ATP luminescence, 72 h; AID 1347075, 2019; Potency, µM (highest dose often 46.1 µM), most hits filed as cytotoxic; 400,000 tested, 1.4% active; also: nearly all actives have a fitted effect of over 60% in size
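Parental KB-3-1 adenocarcinoma cells in phenol-red-free DMEM with 10% FBS were pin-treated with compounds at several concentrations, incubated 72 h at 37 °C, and viability read by CellTiter-Glo luminescence; concentration-effect curves were fitted after normalization.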
Numbers stand for hits; n = inactive; u = inconclusive; x = no result shown; [ ] = remark or other dose. Only some compounds are listed: those with a hit (about 19% of all), similar ones and a draw of the others. Calls follow the shape of the dose curve; as a rule, active = well fitted curve in the direction sought with a large enough effect; inconclusive = small, poorly fitted or top-dose-only effect, or another doubt; inactive = no such curve, though single readings can be large; an effect the other way counts as inactive or inconclusive.

SMILES	DT40 TDP1 no CPT	DT40 TDP1 CPT	KB-V1 MDR tox	HT1080NT lethal	HT1080 IDH1KD tx	KB-3-1 cytotox
Cn1ccsc1=NC(=O)c1ccccc1F	n	n	n	n	n	n
CCCNC(=O)Cn1sc2nc(C)cc(C)c2c1=O	4.1µM	3.7µM	n	n	u	u
O=C(c1ccco1)N1CCC2(CCCN(Cc3ccccc3)C2)CC1	u	n	x	x	x	x
CCCn1c(=NC(=O)CS(=O)(=O)c2ccccc2)sc2cc(S(C)(=O)=O)ccc21	n	n	n	n	n	n
COc1ccc(COc2cccc3ccc(C)nc23)cc1F	n	n	u	n	n	n
O=C(CN1Cc2ccccc2OC(c2ccsc2)C1)N1CCC(c2nc3ccccc3[nH]2)CC1 (centres undefined)	u	n[9.04 µM]	x	x	x	x
COc1ccc(-c2noc(CCC(=O)NCCCN3CCN(c4ccc(F)cc4)CC3)n2)cc1	18.4µM	18.4µM	n	n	n	n
COc1ccc(C2CC(c3ccc4ccccc4c3)=NN2C(=O)CNC2CCCCC2)cc1 (centres undefined)	13µM	14.6µM	u	23.1µM	u	n
Cc1cccc(OCC(=O)NNC(=O)C2CCN(c3ncnc4sc(C)c(C)c34)CC2)c1	u	u	n	n	n	n
O=C(CCl)N1N=C(c2ccco2)CC1c1cccs1 (centres undefined)	1.84µM	2.06µM	23.1µM	u	23.1µM	u
COc1ccc(S(=O)(=O)N2CCOCC2)cc1NC(=O)c1c(C)noc1C	n	n	n	n	n	n
CC(C)COc1ccc(C(=O)Nc2ccc(NC(=O)c3ccco3)cc2)cc1	u	u	n	n	n	n
C=C(C)COc1ccc(-c2[nH]ncc2-c2ccc(Br)cc2)c(O)c1	5.2µM	4.6µM	12µM	15µM	23µM	5.8µM
O=C(c1ccc2c(=O)n(-c3ccccc3)c(=S)[nH]c2c1)N1CCN(c2ccccc2)CC1	12µM	15µM	n	n	n	n
CC1CCN(S(=O)(=O)c2ccc3c(c2)CC(C)N3C(=O)C2CCC2)CC1 (centres undefined)	16µM	21µM	u	u	n	n
CC(=O)c1ccc(-n2c(SCC(=O)c3c[nH]c4ccccc34)nc3ccccc3c2=O)cc1	12µM	21µM	n	n	u	n
CSc1ccc(CCNC(=O)c2ccc(-c3nc(COc4ccccc4)c(C)o3)cc2)cc1	n	n	n	x	x	n
CCN(CC)CCCNc1nc(CN2CCOCC2)nc2sc3c(c12)CCC3	n	n	n	u	n	n
COc1ccccc1NC(=O)CC(C)n1nc(C)cc1C (centres undefined)	n	n	n	x	x	n
Oc1ccc(NC(=S)Nc2ccc(F)cc2)cc1	u	n	n	n	n	n
Cc1ccc(S(=O)(=O)N2C3CCCCC3O[C@H]2CC(=O)c2cccs2)cc1 (some centres undefined)	u	u	u	n	u	n
Cc1c(Cl)ccc2sc(N3CCN(C(=O)CS(=O)(=O)c4ccccc4)CC3)nc12	4.11µM	6.51µM	n	x	x	n
NCC(=O)O	n	n	x	x	x	x
FC(F)(F)c1cc(CCN2CCNC[C@@H]2c2ccccc2)cc(C(F)(F)F)c1	u	16µM	n	n	n	n
O=C(COc1ccc(Cl)cc1[N+](=O)[O-])N/N=C/c1cccs1	29µM	n	n	n	n	n
SMILES	DT40 TDP1 no CPT	DT40 TDP1 CPT	KB-V1 MDR tox	HT1080NT lethal	HT1080 IDH1KD tx	KB-3-1 cytotox
CCc1cccc(C)c1NC(=S)NCc1ccc2c(c1)cc(C)n2C	16µM	21µM	n	n	n	u
CCCC[C@@H]1CNCCN1CCc1cc(C(F)(F)F)cc(C(F)(F)F)c1	21µM	u	u	n	n	u
Cc1ccc(CNC(=O)Cc2ccc(-c3ccccc3)cc2)cc1	0.581µM	1.03µM	n	3.98µM	2.82µM	n
Cn1cnc([N+](=O)[O-])c1Sc1ncnc2nc[nH]c12	u	u	u	4.1µM	4.1µM	1.8µM
COC(=O)c1cc(=O)n(-c2ccc(F)cc2)c(=Nc2ccc(F)cc2)s1	6.5µM	6.5µM	u	u	u	u
COc1ccc(C(=O)CC(c2ccccc2)C2C(=O)CCCC2=O)cc1 (centres undefined)	n	n	n	n	n[9.24 µM]	n
O=C(NC(=S)Nc1ccc(S(=O)(=O)N2CCCC2)cc1)C1CCC1	16µM	u	n	n	n	n
COc1ccc(C(=O)Cn2nnc(-c3ccccc3NC(=O)C3CCCCC3)n2)cc1	u	23µM	u	n	n	n
CN(C)c1ccc(CNC(=O)C2(C)Cc3c(-c4cccc(C(N)=O)c4)ccnc3O2)cc1 (centres undefined)	u	14.6µM	n	u	u	n
Nc1nonc1-n1nnc(C(=O)N/N=C/c2cccs2)c1-c1ccc2c(c1)OCO2	n	u	n	n	n	n
O=C(NCCc1ccccc1)c1cc(-c2ccccc2)c(N2CCOCC2)s1	16µM	u	n	n	n	n
CN(CCOc1ccc(Cl)cc1)C(=O)c1cccc(S(=O)(=O)N2CCN(c3ccc(F)cc3)CC2)c1	5.2µM	7.3µM	u	u	n	u
CCn1nc(C)c(NC(=O)CC23CC4CC(CC(C4)C2)C3)c1C	20.6µM	u	u	n	n	n
Nc1cc(Cl)ccc1C(=O)OCC(=O)NC1CCCCCCC1	n	u	n	n	n	n
CCCCCC(=O)Nc1nc(C)c(-c2csc(Nc3ccc(Cl)cc3)n2)s1	13µM	u	n	n	u	n
COc1ccc(NC(=O)CNc2ccc(OC)c(S(=O)(=O)N3CCOCC3)c2)cc1	n	n	n	n	n	n
Cc1sc2nc(CN3CCCCC3)nc(N3CCN(C(=O)c4ccco4)CC3)c2c1C	n	u	n	u	n	n
Cc1c(C(=O)c2ccc(Cl)c(Cl)c2)cnc2cc3c(cc12)OCO3	u	u	u	n	n	n
COc1ccccc1S(=O)(=O)Cc1ccc(C(=O)NC2CC2)o1	n	n	u	n	n	n
CC(C)C[C@H]1CN([C@@H](CC(C)C)CN2CCC[C@H]2CN2C(=O)C(=O)NC[C@@H]2Cc2ccc(O)cc2)C(=O)C(=O)N1CC1CCCCC1	29µM	u	u	n	n	u
CCOc1ccccc1NC(=O)C(NCC1CCCCC1)c1ccccc1 (centres undefined)	n	u	n	n	n	n
